Assay results: PubChem BioAssay (Tox21)
Records with an inconclusive call do not appear. A call without a number means that no potency is given here. Values without a mark were called inactive. Calls of active or inactive are those of the source. Calls come from the whole dose curve; as a rule, active = well fitted cell-killing curve with a large enough effect in the repeat runs; inconclusive = weak or mixed curves, or effect the other way; inactive = flat fitted curve, though single readings scatter.

Experiments:
[1] = cAMP Responsive Elements (CRE) small molecule antagonists, cell-based qHTS assay: qHTS cell viability counter screen (AID 2060913); note: nearly all actives have a fitted effect of over 40% in size
Procedure, shortened: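 Cytotoxicity read in the same wells as the CRE-bla HEK293T antagonist assay: after 3 h compound with 0.25 uM NKH477 final and 2 h beta-lactamase substrate, CellTiter-Glo luminescence measured.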

[2] = cAMP Responsive Elements (CRE) small molecule agonists, cell-based qHTS assay: qHTS cell viability counter screen (AID 2060914); note: nearly all actives have a fitted effect of over 50% in size
Procedure, shortened: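 In the same wells as the reporter read, viability of CRE-bla HEK 293T cells was quantified by CellTiter-Glo luminescence after a 3 h compound exposure.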

| SMILES | Potency [1] | Potency [2] |
| --- | --- | --- |
| CCCCCC=CCC=CCCCCCCCC(=O)OCC | inactive | inactive |
| CCCCCCOC(=O)c1ccccc1 | inactive | inactive |
| C1C[C@@H]2[C@H]3CC[C@H](C3)[C@@H]2C1 | inactive | inactive |
| CC(C)CC(=O)N[C@H](C(=O)N[C@H](C(=O)N[C@@H](CC(C)C)[C@@H](O)CC(=O)N[C@@H](C)C(=O)N[C@@H](CC(C)C)[C@@H](O)CC(=O)O)C(C)C)C(C)C | inactive | inactive |
| OCCCCCCCCCCCCBr | inactive | inactive |
| CC1(C)S[C@@H]2[C@H](NC(=O)COc3ccccc3)C(=O)N2[C@H]1C(=O)O | inactive | inactive |
| O=C(O)c1snc(Cl)c1Cl | inactive | inactive |
| Cc1ccc(S(=O)(=O)NC2CCCCC2)cc1 | inactive | inactive |
| C=CCOC(=O)C(=C)C | inactive | inactive |
| CC1COc2c(N3CCN(C)CC3)c(F)cc3c(=O)c(C(=O)O)cn1c23 (stereo not given) | inactive | inactive |
| C=CC(O)CCCCC (stereo not given) | inactive | inactive |
| OCC(CO)N[C@H]1C[C@](O)(CO)[C@@H](O)[C@H](O)[C@H]1O | inactive | inactive |
| CN1CCC(=C2c3ccccc3C=Cc3ccccc32)CC1 | inactive | inactive |
| O=C1CCC(=O)N1Cl | inactive | inactive |
| NC(=O)c1ccccc1N | inactive | inactive |
| Oc1cc2ccccc2cc1O | inactive | inactive |
| CN1CCOCC1 | inactive | inactive |
| CCCCC(CC)C(=O)OCCOCCOCCOCCOC(=O)C(CC)CCCC (stereo not given) | inactive | inactive |
| COc1cc(Cl)c(OC)cc1N | inactive | inactive |
| O=C(O)c1ccc(C(=O)O)cc1 | inactive | inactive |
| O=S(=O)(O)c1ccc2ccccc2c1 | inactive | inactive |
| O=[N+]([O-])c1ccccc1Nc1ccccc1 | inactive | inactive |
| Nc1c(Cl)cc(Cl)cc1[N+](=O)[O-] | inactive | inactive |
| O=C(O[C@@H]1Cc2c(O)cc(O)cc2O[C@@H]1c1cc(O)c(O)c(O)c1)c1cc(O)c(O)c(O)c1 | inactive | inactive |
| C1=COCCC1 | inactive | inactive |

| SMILES | Potency [1] | Potency [2] |
| --- | --- | --- |
| N#CSCSc1nc2ccccc2s1 | inactive | inactive |
| O=C(OCCCCCOC(=O)c1ccccc1)c1ccccc1 | inactive | inactive |
| O=c1n(CCCN2CCN(c3cccc(Cl)c3)CC2)nc2ccccn12 | inactive | inactive |
| c1ccc(CN(Cc2ccccc2)Cc2ccccc2)cc1 | inactive | inactive |
| O=C1CCCCCCCCCCC1 | inactive | inactive |
| O=C1c2ccccc2C(=O)C1c1nc2ccccc2c(Br)c1O | inactive | inactive |
| O=C(O)COC(=O)Cc1ccccc1Nc1c(Cl)cccc1Cl | inactive | inactive |
| O=C1O[C@@H]2[C@@H](O)[C@H](O)O[C@@H]2[C@H]1O | inactive | inactive |
| Cc1c(Cl)cccc1[N+](=O)[O-] | inactive | inactive |
| O=C(O)c1c(O)c(-c2ccccc2)nc2ccccc12 | inactive | inactive |
| COc1cc(O)c(C(=O)c2ccccc2)cc1S(=O)(=O)O | inactive | inactive |
| CCCCc1nc(Cl)c(CO)n1Cc1ccc(-c2ccccc2-c2nn[nH]n2)cc1 | inactive | inactive |
| COc1ccccc1OCC(O)CO (stereo not given) | inactive | inactive |
| O=S(=O)(c1cccc2cnccc12)N1CCCNCC1 | inactive | inactive |
| Cc1cnc(NC(=O)C2=C(O)c3ccccc3S(=O)(=O)N2C)s1 | inactive | inactive |
| CCCOc1ccc(S(=O)(=O)N2CCN(CC)CC2)cc1-c1nc2c(CC)n(Cc3ccccn3)nc2c(=O)[nH]1 | inactive | inactive |
| CN(C)c1ccc(C(c2ccccc2)c2ccc(N(C)C)cc2)cc1 | inactive | inactive |
| Cc1cn([C@H]2C=C[C@@H](CO)O2)c(=O)[nH]c1=O | inactive | inactive |
| Clc1ccc(Sc2cc(Cl)c(Cl)cc2Cl)cc1 | inactive | inactive |
| CC(=O)NCCCCCC(=O)O | inactive | inactive |
| CC(=O)OC(C)(C)C1CC=C(C)CC1 (stereo not given) | inactive | inactive |
| CCOc1ccc2c(c1)C(C)CC(C)(C)N2 (stereo not given) | inactive | inactive |
| Cc1ccc(NC=O)c(C)c1 | inactive | inactive |
| COCCOC(=O)C1=C(C)NC(C)=C(C(=O)OC(C)C)C1c1cccc([N+](=O)[O-])c1 (stereo not given) | inactive | inactive |
| O=C1C(O)=C(O)C(=O)C(O)=C1O | inactive | inactive |
